Results from PubChem BioAssay (Tox21).
Values joined by “and” are separate entries in the source; they are usually repeats but may differ in a detail not shown here. Identical values can stand only once. Records with an inconclusive call do not appear. Active and inactive are the calls of the source. Unless noted, calls follow the shape of the full dose curve.

Assays:
[1] = Nuclear factor erythroid 2-related factor 2/antioxidant responsive element (Nrf2/ARE) small molecule agonists: luciferase reporter gene qHTS assay in human keratinocytes (AID 1919969); also: nearly all actives have a fitted effect of over 35% in size; also: potency is read from the fitted curve at half-maximal effect
[2] = biological target: Gonadotropin-releasing hormone receptor (Homo sapiens) (UniProt P30968); assay: Human gonadotropin-releasing hormone receptor (GnRHR) small molecule agonists, calcium flux assay in GnRHR-HEK293 cells (AID 1920063); also: nearly all actives have a fitted effect of over 35% in size
Sequence of Gonadotropin-releasing hormone receptor (Homo sapiens) (P30968 whole entry, looked up): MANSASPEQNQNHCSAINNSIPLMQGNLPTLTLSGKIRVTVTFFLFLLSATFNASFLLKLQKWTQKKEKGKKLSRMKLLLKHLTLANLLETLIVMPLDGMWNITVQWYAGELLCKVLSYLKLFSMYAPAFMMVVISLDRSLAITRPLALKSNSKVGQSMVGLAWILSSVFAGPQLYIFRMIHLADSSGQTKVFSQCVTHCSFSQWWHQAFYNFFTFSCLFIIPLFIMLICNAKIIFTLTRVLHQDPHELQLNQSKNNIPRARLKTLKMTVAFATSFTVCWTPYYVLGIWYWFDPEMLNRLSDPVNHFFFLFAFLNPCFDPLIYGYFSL
Method in brief: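 GnRHR-HEK293, 1500 cells/well, 18 h 37 C/5% CO2; Ca dye 1 h 37 C; cpd pinned (DMSO), agonist mode; kinetic FL 480/540, 3 min, 1 s reads; 15 conc, n=3.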

[3] = biological target: KiSS-1 receptor (Homo sapiens) (UniProt Q969F8); assay: Human kisspeptin (KISS1R) small molecule agonists, calcium flux assay in KISS1R-HEK293 cells (AID 1920064; active = well fitted activation curve with a large enough effect in the repeat runs)
Sequence of KiSS-1 receptor (Homo sapiens) (Q969F8 whole entry, looked up): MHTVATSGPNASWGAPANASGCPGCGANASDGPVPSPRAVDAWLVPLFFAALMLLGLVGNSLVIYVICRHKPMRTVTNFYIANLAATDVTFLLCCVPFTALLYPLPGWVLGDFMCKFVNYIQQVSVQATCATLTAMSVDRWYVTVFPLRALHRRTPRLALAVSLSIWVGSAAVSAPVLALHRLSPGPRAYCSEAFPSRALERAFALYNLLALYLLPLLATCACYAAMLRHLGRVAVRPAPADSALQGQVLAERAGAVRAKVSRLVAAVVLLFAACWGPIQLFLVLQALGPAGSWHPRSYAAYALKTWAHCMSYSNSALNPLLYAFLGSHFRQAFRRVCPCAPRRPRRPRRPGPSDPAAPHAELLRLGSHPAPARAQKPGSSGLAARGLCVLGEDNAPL
Method in brief: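 Stable human KISS1R HEK293 line; 18 h plating, 37 C/5% CO2; calcium dye 1 h 37 C; compound pin transfer; kinetic fluorescence Ex/Em 480/540, 3 min.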

[4] = G protein-coupled receptor (GPCR) small molecule agonists, calcium flux assay: HEK293 wild type cell line counter screen (AID 1920065)
Method in brief: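 Kinetic fluorescence at Ex/Em 480/540, recorded every second over 3 min, served as the read-out after compound addition. Each compound was tested at 15 concentrations in triplicate on cells pre-loaded with calcium dye for 1 h.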

[5] = p53 small molecule agonists, cell-based qHTS assay with human liver microsomes (AID 1963577);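 also: p53 response element beta-lactamase reporter cells with liver microsomes plus NADPH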
Method in brief: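 16 h, 37 C exposure of p53RE-bla cells to compounds with human liver microsomes and NADPH (0.5 mg/mL final each); detection via LiveBLAzer mixture, 2 h dark at room temperature.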

[6] = p53 small molecule agonists, cell-based qHTS assay with rat liver microsomes (AID 1963578)
Method in brief: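 With rat liver microsomes and NADPH present (0.5 mg/mL final each), p53RE-bla cells are treated with compound for 16 h at 37 C. LiveBLAzer detection mixture is then applied for 2 h at room temperature in the dark.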

[7] = p53 small molecule agonists, cell-based qHTS assay with human liver microsomes: qHTS cell viability counter screen (AID 1963579); also: nearly all actives have a fitted effect of over 45% in size
Method in brief: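 In this multiplexed counter screen, the reporter plates were subsequently treated with CellTiter-Glo so that cell viability, reflected by luminescence, could be recorded for p53RE-bla cells dosed 16 h with compounds under microsomal activation (HLM and NADPH).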

[8] = p53 small molecule agonists, cell-based qHTS assay with rat liver microsomes: qHTS cell viability counter screen (AID 1963580); also: nearly all actives have a fitted effect of over 45% in size
Method in brief: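 Viability is assessed in parallel with the p53 reporter read: HCT-116 p53RE-bla cells receive compounds plus rat microsomes and NADPH (0.5 mg/mL final apiece), incubate 16 h at 37 C, and then CellTiter-Glo luminescence is recorded.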

[9] = p53 small molecule agonists, cell-based qHTS assay: qHTS cell viability counter screen (AID 1963581); also: nearly all actives have a fitted effect of over 45% in size
Method in brief: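 HCT-116 p53RE-bla cells, 4,000/well, plated 5 h before compound pin transfer; 16 h at 37 C; bla substrate 2 h RT; then CellTiter-Glo, 30 min RT, luminescence.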

[10] = p53 small molecule agonists, cell-based qHTS assay (AID 1963582; active = well fitted activation curve with a large enough effect in the signal ratio in the repeat runs, not every such curve was filed as active; the % refers to the signal ratio)
Method in brief: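 Reporter line: p53RE-bla. Pre-incubation 5 h, 37 C, 5% CO2; compound (DMSO, pin tool) 16 h, 37 C; B/G FRET substrate 2 h RT; fluorescence intensity read.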

[11] = biological target: 5-hydroxytryptamine receptor 2A (Homo sapiens) (UniProt P28223); assay: 5-hydroxytryptamine receptor 2A (HTR2A) small molecule antagonists, cell-based qHTS assay (AID 1963586); also: nearly all actives have a fitted effect of over 45% in size
Sequence of 5-hydroxytryptamine receptor 2A (Homo sapiens) (P28223 whole entry, looked up): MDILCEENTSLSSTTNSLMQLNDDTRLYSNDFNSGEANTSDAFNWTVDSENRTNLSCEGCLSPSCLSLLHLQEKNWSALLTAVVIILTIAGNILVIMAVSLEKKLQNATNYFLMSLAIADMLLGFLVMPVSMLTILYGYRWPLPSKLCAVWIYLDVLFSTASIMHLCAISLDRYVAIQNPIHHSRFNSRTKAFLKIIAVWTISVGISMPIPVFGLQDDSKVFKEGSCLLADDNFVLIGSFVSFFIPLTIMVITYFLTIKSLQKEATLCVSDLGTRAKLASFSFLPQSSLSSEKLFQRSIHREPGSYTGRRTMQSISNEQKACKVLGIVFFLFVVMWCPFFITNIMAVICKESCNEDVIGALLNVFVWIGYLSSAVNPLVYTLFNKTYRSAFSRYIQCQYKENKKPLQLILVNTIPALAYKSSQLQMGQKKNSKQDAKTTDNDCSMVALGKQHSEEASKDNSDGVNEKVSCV
Method in brief: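 Antagonist-mode intracellular calcium assay: DOI (4 nM) added after 5 min compound pre-incubation at room temperature to dye-loaded HTR2A-CHO cells. Fluorescence followed for 3 min, sampled every second.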

[12] = biological target: 5-hydroxytryptamine receptor 2A (Homo sapiens) (UniProt P28223); assay: 5-hydroxytryptamine receptor 2A (HTR2A) small molecule agonists, cell-based qHTS assay (AID 1963587); also: nearly all actives have a fitted effect of over 30% in size
Method in brief: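 CHO cells stably expressing human HTR2A, plated 18 h, loaded with calcium dye 1 h at 37 C. Agonist mode: compounds added and intracellular calcium fluorescence recorded kinetically for 2 min at 1 sec intervals.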

[13] = biological target: Muscarinic acetylcholine receptor M1 (Homo sapiens) (UniProt P11229); assay: Cholinergic receptor muscarinic 1 (CHRM1) small molecule antagonists, cell-based qHTS assay (AID 1963588); also: nearly all actives have a fitted effect of over 40% in size
Sequence of Muscarinic acetylcholine receptor M1 (Homo sapiens) (P11229 whole entry, looked up): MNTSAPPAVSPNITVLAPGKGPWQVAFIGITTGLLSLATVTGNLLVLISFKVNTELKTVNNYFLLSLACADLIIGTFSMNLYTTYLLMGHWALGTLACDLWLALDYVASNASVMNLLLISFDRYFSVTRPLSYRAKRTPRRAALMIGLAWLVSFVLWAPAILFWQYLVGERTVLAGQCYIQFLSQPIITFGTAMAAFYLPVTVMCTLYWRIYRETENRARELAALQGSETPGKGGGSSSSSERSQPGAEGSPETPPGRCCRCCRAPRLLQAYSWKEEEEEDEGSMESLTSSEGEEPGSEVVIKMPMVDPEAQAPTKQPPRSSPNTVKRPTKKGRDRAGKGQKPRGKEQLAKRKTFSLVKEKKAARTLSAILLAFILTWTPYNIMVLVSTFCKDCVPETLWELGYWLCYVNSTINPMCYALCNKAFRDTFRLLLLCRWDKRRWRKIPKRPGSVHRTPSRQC
Method in brief: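 CHRM1-CHO calcium-flux assay, antagonist mode. Cells were seeded 18 h, dye-loaded 1 h at 37 C and given compound for 5 min at RT, then acetylcholine was added at 50nM. FDSS fluorescence was read 3 min; 15 concentrations, three runs.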

[14] = biological target: Muscarinic acetylcholine receptor M1 (Homo sapiens) (UniProt P11229); assay: Cholinergic receptor muscarinic 1 (CHRM1) small molecule agonists, cell-based qHTS assay (AID 1963589); also: nearly all actives have a fitted effect of over 35% in size
Method in brief: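 Human M1 in stable CHO line; 18 h plating, 1 h dye load 37 C; cpd added (agonist mode); Ca2+ fluorescence kinetic read, 1 s intervals; 15 conc, 3 runs.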

[15] = cAMP Responsive Elements (CRE) small molecule agonists, cell-based qHTS assay (AID 1963590)
Method in brief: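 HEK 293T CRE-bla, 2,000 cells/well, 18 h preincubation 37 C/5% CO2; cpds (DMSO) pinned, 3 h; LiveBLAzer B/G FRET substrate, 2 h RT.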

[16] = cAMP Responsive Elements (CRE) small molecule antagonists, cell-based qHTS assay (AID 1963591; active = well fitted inhibition curve with a large enough effect in the signal ratio in the repeat runs, not every such curve was filed as active; the % refers to the signal ratio)
Method in brief: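 Beta-lactamase reporter read by FRET substrate (LiveBLAzer B/G) after 2 h at room temperature. CRE-bla HEK293T cells had received compound plus 0.25 uM (final) NKH477 for 3 h at 37 °C.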

[17] = biological target: Beta-2 adrenergic receptor (Homo sapiens) (UniProt P07550); assay: Adrenergic beta2 receptor (ADRB2) small molecule antagonists, cell-based qHTS assay (AID 1963592); also: series mostly up to about 92 µM; nearly all actives have a fitted effect of over 50% in size
Sequence of Beta-2 adrenergic receptor (Homo sapiens) (P07550 whole entry, looked up): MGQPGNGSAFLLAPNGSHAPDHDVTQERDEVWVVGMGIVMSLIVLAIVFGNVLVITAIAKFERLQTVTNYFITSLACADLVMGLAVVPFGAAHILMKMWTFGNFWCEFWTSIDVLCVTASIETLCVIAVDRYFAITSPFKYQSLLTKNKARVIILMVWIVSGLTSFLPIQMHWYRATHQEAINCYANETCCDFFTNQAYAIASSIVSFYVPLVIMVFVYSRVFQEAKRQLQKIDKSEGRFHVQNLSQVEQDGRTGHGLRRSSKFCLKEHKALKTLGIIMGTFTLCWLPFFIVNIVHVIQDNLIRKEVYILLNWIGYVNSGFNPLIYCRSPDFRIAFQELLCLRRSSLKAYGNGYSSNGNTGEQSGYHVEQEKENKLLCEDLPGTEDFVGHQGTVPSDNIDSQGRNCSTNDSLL
Method in brief: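 Cells (CHO, stable ADRB2 overexpression) incubated 18-20hr at 37C; compounds added from DMSO; agonist mix (1nM isoproterenol, 100uM IBMX, 25uM Ro-20-1724) added; 0.5hr RT; d2-cAMP and anti-cAMP-cryptate added; 1hr RT; 665/615 nm read.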

[18] = biological target: Beta-2 adrenergic receptor (Homo sapiens) (UniProt P07550); assay: Adrenergic beta2 receptor (ADRB2) small molecule agonists, cell-based qHTS assay (AID 1963593);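 also: CHO cells stably overexpressing human ADRB2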
Method in brief: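 CHO cells stably over-expressing ADRB2 were plated overnight at 37C, then dosed with compounds plus a stimulation mix containing 100uM IBMX and 25uM Ro-20-1724 for 0.5hr at room temperature. cAMP was measured by HTRF competition, 1hr.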

[19] = biological target: D(2) dopamine receptor (Homo sapiens) (UniProt P14416); assay: Dopamine D2 receptor (DRD2) small molecule agonists, cell-based qHTS assay (AID 1963594); also: nearly all actives have a fitted effect of over 35% in size
Sequence of D(2) dopamine receptor (Homo sapiens) (P14416 whole entry, looked up): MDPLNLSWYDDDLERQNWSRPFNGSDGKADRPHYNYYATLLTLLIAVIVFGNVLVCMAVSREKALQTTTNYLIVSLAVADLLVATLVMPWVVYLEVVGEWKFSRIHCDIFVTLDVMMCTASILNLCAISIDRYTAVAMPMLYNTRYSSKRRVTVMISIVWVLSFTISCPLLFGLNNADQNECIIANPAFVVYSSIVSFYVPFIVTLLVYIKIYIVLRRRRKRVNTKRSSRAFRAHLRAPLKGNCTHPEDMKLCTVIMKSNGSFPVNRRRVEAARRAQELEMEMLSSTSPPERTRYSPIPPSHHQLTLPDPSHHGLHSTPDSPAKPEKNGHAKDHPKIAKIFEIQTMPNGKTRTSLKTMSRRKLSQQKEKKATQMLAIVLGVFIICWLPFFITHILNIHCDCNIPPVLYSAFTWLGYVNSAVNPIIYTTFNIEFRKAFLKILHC
Method in brief: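 HEK293 cells stably expressing human DRD2, pre-treated with PDE inhibitor Ro20-1724 (0.1 mM final) and compound 10 min at room temperature, then stimulated with NKH477 (200nM […]) for 30 min. cAMP read by HTRF (665/620 nm).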

[20] = biological target: D(2) dopamine receptor (Homo sapiens) (UniProt P14416); assay: Dopamine D2 receptor (DRD2) small molecule antagonists, cell-based qHTS assay (AID 1963595; active = well fitted inhibition curve with a large enough effect in the signal ratio in the repeat runs, with a control signal flat; the % refers to the signal ratio)
Method in brief: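 DRD2-HEK293; 0.1 mM Ro20-1724; cpd 10 min RT; NKH477 200 nM + quinpirole 12 nM, 30 min RT; HTRF cAMP (cAMP-d2/anti-cAMP cryptate), 665/620 nm ratio after 1 h.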

Measured: Potency

CCC1CCCCC1
inactive: all assays above

C[C@@H](O)[C@H]1C(=O)N2C(C(=O)O)=C(SCCN=CN)C[C@H]12
not listed: [9] | [17]
inactive: all other assays above

CC12CCC(C1)C(C)(C)C2O (stereo not drawn)
inactive: all assays above

N#CCN(CC#N)CCN(CC#N)CC#N
not listed: [20]
inactive: all other assays above

c1ccc(CSCc2ccccc2)cc1
not listed: [11]
inactive: all other assays above

CCCC=O
not listed: [12] | [18] | [19] | [20]
inactive: all other assays above

C[C@@H]1CCC[C@H](C)N1
not listed: [18]
inactive: all other assays above

Nc1ccc(N=Nc2ccccc2)c(N)n1
active: [1] 1.73 µM and 2.73 µM and 2.37 µM
not listed: [16] | [17]
inactive: all other assays above

O=C(O)c1ccc(CO)o1
not listed: [17]
inactive: all other assays above

CC(N)CN (stereo not drawn)
not listed: [1]
inactive: all other assays above

Cc1cccc(N)n1
not listed: [1] | [10] | [11] | [13]
inactive: all other assays above
